Assay outcomes as filed in PubChem BioAssay.
miR-122 inh – miR-122 sensor activation; Huh7 psiCHECK-miR122 Renilla luciferase sensor, 48 h; activation, % at 12.5 µM; 0.14% of 340,000 active;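 active = mean activation of 30% or more, with every replicate also reaching 30%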;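 also: 0% = median of neutral control wells and 100% = median of positive control wells; higher luciferase signal means stronger suppression of miR-122 activity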
* = called active by the depositor. Only a selection was taken, and hits are over-represented in it overall.

SMILES | miR-122 inh
CCCNC(=O)N1C[C@@H](C)[C@H](OC)CN(C)C(=O)c2cc(NS(=O)(=O)CC)ccc2OC[C@H]1C | -2
COC(=O)C[C@H]1CC[C@@H]2[C@@H](COc3ccc(NC(=O)c4cscn4)cc3C(=O)N2C)O1 | 45*
C[C@@H]1CN([C@H](C)CO)S(=O)(=O)c2ccc(C#C[C@@H](C)O)cc2O[C@H]1CN(C)C | -6
CC(C)C#Cc1ccc2c(c1)O[C@H](CN(C)C(=O)CN(C)C)[C@H](C)CN([C@H](C)CO)S2(=O)=O | 10
CSc1cccc(NS(=O)(=O)c2cc(Br)cnc2N)c1 | -106
C[C@H](CO)N1C[C@H](C)[C@@H](CN(C)S(C)(=O)=O)Oc2ncc(C#CC3(O)CCCC3)cc2C1=O | 6
C[C@@H]1CN([C@H](C)CO)C(=O)c2cc(C#Cc3ccccc3)cnc2O[C@@H]1CN(C)Cc1ccccn1 | 0
CCOc1ccc(-c2nnc(SCC(=O)Nc3ccc4c(c3)c3ccccc3n4CC)n2N)cc1 | 54*
CCc1c(C(=O)NCc2ccccc2Cl)[nH]c(C)c1C(C)=O | -118
C/C=C/c1cnc2c(c1)C(=O)N([C@@H](C)CO)C[C@@H](C)[C@H](CN(C)C(=O)Nc1ccccc1F)O2 | -8
COCC#Cc1ccc2c(c1)O[C@@H](CN(C)C(=O)COC)[C@@H](C)CN([C@H](C)CO)S2(=O)=O | 1
C[C@H]1CN([C@@H](C)CO)S(=O)(=O)c2ccc(-c3ccc(C(=O)N(C)C)cc3)cc2O[C@H]1CN(C)C(=O)C1CCC1 | 43*
CC(C)C#Cc1ccc2c(c1)O[C@H](CN(C)C(=O)c1ccccc1)[C@H](C)CN([C@H](C)CO)S2(=O)=O | 12
COc1ccccc1-c1cnc2c(c1)C(=O)N([C@H](C)CO)C[C@H](C)[C@@H](CN(C)C(=O)CN(C)C)O2 | 6
CC(C)CC#Cc1ccc2c(c1)O[C@@H](CN(C)C(=O)NC1CCCC1)[C@@H](C)CN([C@H](C)CO)S2(=O)=O | -7
COc1ccc(S(=O)(=O)Nc2cc(C)cc(C)n2)c2ccccc12 | 31*
Cn1c(-c2ccc(N)cc2)nc2ccccc21 | 36*
C[C@H](CO)N1C[C@H](C)[C@H](CN(C)S(C)(=O)=O)Oc2ncc(-c3cccnc3)cc2C1=O | -7
C[C@H](CO)N1C[C@H](C)[C@H](CN(C)C(=O)c2cccnc2)Oc2ncc(-c3ccccc3)cc2C1=O | -8
C[C@@H]1CN([C@H](C)CO)S(=O)(=O)c2ccc(-c3ccncc3)cc2O[C@H]1CN(C)Cc1ccccc1 | -8
CCCN(C)C[C@H]1Oc2cc(C#Cc3ccccc3F)ccc2S(=O)(=O)N([C@@H](C)CO)C[C@H]1C | -2
C[C@H](CO)N1C[C@H](C)[C@H](CN(C)Cc2ccc(Cl)c(Cl)c2)Oc2c(NC(=O)Nc3ccc4c(c3)OCO4)cccc2C1=O | -91
COc1ccc(OC)c(Nc2cc(C)nc3nc(C)nn23)c1 | -107
CNC[C@H]1Oc2cc(-c3cccc(F)c3)ccc2S(=O)(=O)N([C@H](C)CO)C[C@@H]1C | 4
CCCC#Cc1ccc2c(c1)O[C@H](CN(C)C(=O)CC)[C@H](C)CN([C@H](C)CO)S2(=O)=O | 1
SMILES | miR-122 inh
C/C=C/c1ccc2c(c1)O[C@@H](CN(C)S(=O)(=O)c1ccccc1OC)[C@H](C)CN([C@@H](C)CO)S2(=O)=O | -3
CC(=O)c1cccc(S(=O)(=O)NCC2CCCCC2)c1 | 51*
C[C@@H]1CN([C@H](C)CO)C(=O)c2cc(-c3cccnc3)cnc2O[C@H]1CN(C)C(=O)Nc1ccc(F)cc1 | 6
CCCNC(=O)N(C)C[C@@H]1Oc2cc(Br)ccc2S(=O)(=O)N([C@@H](C)CO)C[C@@H]1C | -7
COc1cccc(C(=O)Nc2ccc3c(c2)C(=O)N(C)[C@@H]2CC[C@@H](CC(=O)NCc4ccc(F)cc4)O[C@@H]2CO3)c1 | 37*
CC#CCCCC(=O)Nc1ccccc1C(=O)O | 32*
C[C@H](CO)N1C[C@H](C)[C@H](CN(C)Cc2ccc(F)cc2)Oc2ncc(-c3cncnc3)cc2C1=O | 5
COCC(=O)N(C)C[C@@H]1Oc2cc(C#CC3CC3)ccc2S(=O)(=O)N([C@@H](C)CO)C[C@@H]1C | 2
CO[C@H]1CN(C)C(=O)c2cc(NC(=O)Nc3ccccc3)ccc2OC[C@@H](C)NC[C@@H]1C | 0
Cc1ccccc1OCC(=O)NNC(=O)Nc1ccc(Cl)cc1 | -144
C[C@@H]1CN([C@H](C)CO)C(=O)c2cc(-c3ccncc3)cnc2O[C@H]1CN(C)C(=O)Cc1cccnc1 | 1
CCCNC(=O)N(C)C[C@@H]1Oc2cc(C#CC(C)C)ccc2S(=O)(=O)N([C@H](C)CO)C[C@H]1C | -10
COc1ccccc1S(=O)(=O)N(C)C[C@H]1Oc2ncc(-c3ccc(C)cc3)cc2C(=O)N([C@H](C)CO)C[C@H]1C | 1
CCO/C=C1\N=C(c2ccc(F)cc2)OC1=O | 60*
Cc1noc(C)c1NC(=O)N(C)C[C@H]1Oc2ncc(C#CCC(C)C)cc2C(=O)N([C@@H](C)CO)C[C@@H]1C | 5
C[C@H]1CN([C@@H](C)CO)C(=O)c2cc(C#CC(C)(C)O)cnc2O[C@H]1CN(C)C(=O)C1CC1 | 7
CCS(=O)(=O)Nc1ccc2c(c1)C(=O)N(C)C[C@@H](OC)[C@H](C)CN[C@@H](C)CO2 | -1
CCCC(=O)Nc1ccc2c(c1)OC[C@@H](C)N(C)C[C@H](C)[C@H](OC)CN(C)C2=O | 1
C[C@H]1CN([C@@H](C)CO)S(=O)(=O)c2ccc(-c3ccccc3)cc2O[C@@H]1CN(C)Cc1cncnc1 | -10
C[C@@H]1CN([C@@H](C)CO)S(=O)(=O)c2ccc(C3=CCCCC3)cc2O[C@@H]1CN(C)C(=O)Nc1ccc2c(c1)OCO2 | 46*
COc1ccc(C#Cc2ccc3c(c2)O[C@H](CN(C)C)[C@@H](C)CN([C@H](C)CO)S3(=O)=O)cc1 | -7
C[C@@H]1CN([C@@H](C)CO)S(=O)(=O)c2ccc(C#C[C@@H](C)O)cc2O[C@H]1CN(C)Cc1cccnc1 | 8
CCC(=O)Nc1ccc2c(c1)OC[C@H](C)N(C(=O)c1ccccc1F)C[C@@H](C)[C@@H](OC)CN(C)C2=O | -3
CC(C)CC#Cc1ccc2c(c1)O[C@H](CN(C)C(=O)c1cnccn1)[C@H](C)CN([C@H](C)CO)S2(=O)=O | 39*
COc1ccc(-c2cnc3c(c2)C(=O)N([C@@H](C)CO)C[C@H](C)[C@H](CN(C)Cc2ccccn2)O3)cc1 | 4
CC(C)C#Cc1ccc2c(c1)O[C@@H](CN(C)CC1CCCC1)[C@H](C)CN([C@@H](C)CO)S2(=O)=O | -7
CCCNC(=O)NC[C@@H]1[C@@H](c2ccc(C3=CCCCC3)cc2)[C@H](CO)N1C(C)=O | -114
CNC[C@@H]1Oc2cc(C#C[C@H](C)O)ccc2S(=O)(=O)N([C@@H](C)CO)C[C@@H]1C | 5
